Where a structure was tested more than once in an assay, its records may differ in their call. Activity calls are given as the source filed them. Rule for the calls: active = hit-call score of the fitted dose curve at least 0.9, where 1 is the maximum; inactive = score below 0.9.
Columns and labels:
[1] = APR_HepG2_P-H2AX_72hr: Apredica 72-hour HepG2 Assay for H2AX Phosphorylation (AID 2282916); settings: imaging, actives raise or lower the signal;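 note: phospho-histone H2A.x immunostain intensity per cell marking DNA damage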
Summary of the method: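 HepG2 human liver cells were exposed for 72 hr to compounds at 0.39–200 uM (10 concentrations, duplicate per plate) in 0.5% v/v DMSO. Fixed, permeabilized cells were immunolabeled for phospho-histone H2A.x with Hoechst 33342 and imaged by HCS fluorescence; bidirectional fit versus DMSO.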

[2] = APR_HepG2_MitoMembPot_72hr: Apredica 72-hour HepG2 Assay for Mitochondrial Membrane Potential (AID 2282917); settings: imaging, actives raise or lower the signal
Summary of the method: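 HepG2 cells dosed 72 hr with compound at 0.39–200 uM in duplicate, 0.5% v/v DMSO final. Mitochondria stained with 250 nM MitoTracker Red CMXRos for 30 min before formaldehyde fixation, imaged by high-content fluorescence; bidirectional fit versus DMSO.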

[3] = APR_HepG2_MitoticArrest_72hr: Apredica 72-hour HepG2 Assay for Mitotic Arrest (AID 2282918); settings: high-content imaging, actives raise or lower the signal
Summary of the method: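 HepG2 cells were exposed for 72 hr to compound at 0.39–200 uM (10 concentrations, duplicate) in 0.5% v/v DMSO, fixed in 3.7% formaldehyde, immunostained for phospho-histone H3 with Hoechst 33342 and imaged by high-content fluorescence; bidirectional fits versus DMSO.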

[4] = APR_HepG2_MicrotubuleCSK_72hr: Apredica 72-hour HepG2 Assay for Microtubule CSK Stabilty (AID 2282919); settings: HepG2 microtubule cytoskeleton, high-content imaging, actives raise or lower the signal
Summary of the method: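 HepG2 cells were exposed 72 hr to compound at 0.39–200 uM in duplicate (0.5% DMSO final), then fixed and permeabilized. Alpha-tubulin immunofluorescence was imaged by high-content microscopy, with bidirectional fitting against DMSO and taxol as positive control.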

[5] = APR_HepG2_P-H2AX_24hr: Apredica 24-hour HepG2 Assay for H2AX Phosphorylation (AID 2282920); settings: high-content imaging, actives raise or lower the signal
Summary of the method: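 HepG2 human liver cells were exposed for 24 hr to compounds at 0.39–200 uM in duplicate, with 0.5% v/v DMSO final. Fixed cells were immunostained for phospho-histone H2A.x plus Hoechst 33342, imaged by HCS fluorescence, and fitted bidirectionally against DMSO.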

[6] = APR_HepG2_StressKinase_72hr: Apredica 72-hour HepG2 Assay for Stress Kinase (AID 2282921); settings: HepG2 stress kinase (phospho-c-Jun) imaging, actives raise or lower the signal
Summary of the method: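 Cells were exposed for 72 h to ten concentrations (0.39–200 uM, duplicate) at 0.5% v/v DMSO final, then fixed with 3.7% formaldehyde, permeabilized and immunostained for phospho-c-Jun (Cy3 secondary) with Hoechst nuclear counterstain.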

[7] = APR_HepG2_StressKinase_24hr: Apredica 24-hour HepG2 Assay for Stress Kinase (AID 2282922); settings: HepG2 stress kinase (phospho-c-Jun) imaging, actives raise or lower the signal
Summary of the method: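 HepG2 cells exposed 24 h to 0.39–200 uM compound in duplicate (0.5% v/v DMSO final). Cells fixed in 3.7% formaldehyde, permeabilized and immunostained for phospho-c-Jun; read by high-content fluorescence imaging, fitted bidirectionally against DMSO.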

[8] = APR_HepG2_MitoMass_72hr: Apredica 72-hour HepG2 Assay for Mitochondrial Mass (AID 2282924); settings: high-content imaging, actives raise or lower the signal;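 note: MitoTracker Red CMXRos stain intensity per cell imaged as mitochondrial mass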
Summary of the method: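 HepG2 cells dosed 72 hr at 0.39–200 uM (0.5% DMSO), in duplicate. MitoTracker Red CMXRos 250 nM loaded 30 min before formaldehyde fixation; high-content fluorescence imaging, bidirectional fit versus DMSO.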

[9] = APR_HepG2_NuclearSize_72hr: Apredica 72-hour HepG2 Assay for Nuclear Size (AID 2282925); settings: high-content imaging, actives raise or lower the signal
Summary of the method: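 HepG2 cells dosed 72 h at 0.39–200 uM (10 concentrations, duplicate) in 0.5% v/v DMSO final. Fixed, Hoechst 33342-stained nuclei imaged; nuclear diameter measured by automated image analysis. Bidirectional fit versus DMSO.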

[10] = ATG_CRE_CIS: Attagene CIS-FACTORIAL HepG2 Assay for human cAMP Responsive Element (CRE) binding protein 3 (AID 2282926); settings: HepG2 CRE cis-reporter, Attagene multiplexed mRNA; actives raise or lower the signal
Summary of the method: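 HepG2 cells transiently transfected with a multiplexed reporter library (CRE-driven unit among them) were dosed for 24 h. Reporter mRNA was quantified by RT-PCR, fluorescent labelling, HpaI digestion and capillary electrophoresis, with bidirectional fitting against DMSO baseline.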

[11] = biological target: CCAAT/enhancer-binding protein beta (Homo sapiens) (UniProt P17676); assay: ATG_C_EBP_CIS: Attagene CIS-FACTORIAL HepG2 Assay for human CCAAT/Enhancer Binding Protein (C/EBP) beta (AID 2282927); settings: HepG2 Attagene cis-factorial transcription factor reporter; actives raise or lower the signal
Summary of the method: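 Transiently transfected HepG2 (MRTU library, endogenous TF-driven promoters); 24 h dosing; total RNA → oligo(dT) RT → PCR → 6-FAM primer extension → HpaI digest → CE; fit bidirectionally vs DMSO.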

[12] = ATG_CMV_CIS: Attagene CIS-FACTORIAL HepG2 Assay for human CMV (Internal Marker) (AID 2282928); settings: HepG2 CMV promoter reporter, transcription factor profiling; actives raise or lower the signal;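 note: endpoint acts as a background internal control marker rather than a target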
Summary of the method: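 HepG2 cells transiently transfected with multiple cis-regulated reporter units; 24 h compound exposure. Reporter mRNA quantified by RT-PCR, 6-FAM primer-extension labeling, HpaI digestion and capillary electrophoresis; bidirectional fitting against DMSO baseline.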

[13] = ATG_DR4_LXR_CIS: Attagene CIS-FACTORIAL HepG2 Assay for human Liver X Receptor (LXR), DR4 submotif (AID 2282929); settings: HepG2 Attagene DR4 cis-reporter, mRNA transcription; actives raise or lower the signal
Summary of the method: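 Fluorescence intensity of labelled reporter cDNA fragments, separated by capillary electrophoresis, gives the signal. HepG2 cells bearing cis-regulated reporter constructs were treated 24 h; activity fitted bidirectionally relative to DMSO negative control.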

[14] = biological target: Aryl hydrocarbon receptor (Homo sapiens) (UniProt P35869); assay: ATG_Ahr_CIS: Attagene CIS-FACTORIAL HepG2 Assay for human Aryl Hydrocarbon Receptor (Ahr) (AID 2282930); settings: HepG2 AhR cis-factorial reporter transcription; actives raise or lower the signal
Summary of the method: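 Read-out: reporter mRNA quantified by RT-PCR with fluorescent primer extension and capillary electrophoresis. Human HepG2 liver cells carried transfected cis-promoter reporter units and were exposed to chemical for 24 h; gain or loss fitted relative to DMSO.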

[15] = ATG_AP_1_CIS: Attagene CIS-FACTORIAL HepG2 Assay for human Activator Protein 1 (AP-1) (AID 2282931); settings: HepG2 Attagene cis-factorial AP-1 reporter mRNA; actives raise or lower the signal
Summary of the method: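 Multiplexed HepG2 reporter assay, 24 h dosing. mRNA induction detected by RT-PCR plus capillary electrophoresis. Activity fitted in both directions against DMSO.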

[16] = ATG_AP_2_CIS: Attagene CIS-FACTORIAL HepG2 Assay for human Activator Protein 2 (AP-2) (AID 2282932); settings: HepG2 AP-2 cis-reporter, Attagene transcription factor profiling; actives raise or lower the signal
Summary of the method: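 Multiplexed mRNA reporter assay in HepG2: cis-regulated units report endogenous factor activity after 24 h treatment. Fluorescence from capillary electrophoresis of RT-PCR products gives the signal, with DMSO as baseline.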

[17] = biological target: Retinoic acid receptor alpha (Homo sapiens) (UniProt P10276); assay: ATG_DR5_RAR_CIS: Attagene CIS-FACTORIAL HepG2 Assay for human Retinoic Acid Receptor Alpha (RARE), DR5 submotif (AID 2282934); settings: HepG2 Attagene cis-factorial RARE DR5 reporter, mRNA; actives raise or lower the signal;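 for AC50: reporter responds to endogenous RAR alpha beta and gamma in HepG2 not RARA alone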
Summary of the method: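 Read-out: DR5-driven reporter transcript measured by RT-PCR, 6-FAM primer extension, HpaI digest and capillary electrophoresis. Human HepG2 liver cells carry transiently transfected cis-element reporter constructs; dosing lasts 24 h. Gain or loss of signal fitted against DMSO baseline.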

[18] = biological target: Transcription factor E2F1 (Homo sapiens) (UniProt Q01094); assay: ATG_E2F_CIS: Attagene CIS-FACTORIAL HepG2 Assay for human E2F Transcription Factor 1 (AID 2282935); settings: HepG2 Attagene cis-reporter, E2F reporter RNA transcripts; actives raise or lower the signal
Summary of the method: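 Measures reporter transcript levels via RT-PCR with capillary electrophoresis detection in HepG2 cells harboring cis-regulated reporter units; 24 h post-dose; bidirectional curve fitting with DMSO as baseline.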

[19] = APR_HepG2_p53Act_72hr: Apredica 72-hour HepG2 Assay for p53 Activation (AID 2282923); settings: high-content imaging, actives raise or lower the signal;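 note: average cellular p53 protein immunofluorescence intensity in HepG2 cells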
Summary of the method: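 Cells were dosed for 72 hr with compounds at 0.39–200 uM in duplicate (final DMSO 0.5% v/v), then fixed in 3.7% formaldehyde, permeabilized with Triton X-100 and immunostained for p53 (Cy5) with Hoechst 33342 nuclear counterstain.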

[20] = ATG_BRE_CIS: Attagene CIS-FACTORIAL HepG2 Assay for human Bone Morphogenetic Protein (BMP) Response Element (BRE) (AID 2282933); settings: HepG2 BMP response element reporter, Attagene transcription factor profiling; actives raise or lower the signal
Summary of the method: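 Read-out: reporter mRNA induction quantified by RT-PCR and capillary electrophoresis after 24 h chemical exposure of transfected HepG2 cells. Endogenous factor activity on the BMP response element; gain or loss fitted against DMSO baseline.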

Measured: AC50

Transcription factor E2F1 (Homo sapiens), sequence (Q01094 whole entry, looked up): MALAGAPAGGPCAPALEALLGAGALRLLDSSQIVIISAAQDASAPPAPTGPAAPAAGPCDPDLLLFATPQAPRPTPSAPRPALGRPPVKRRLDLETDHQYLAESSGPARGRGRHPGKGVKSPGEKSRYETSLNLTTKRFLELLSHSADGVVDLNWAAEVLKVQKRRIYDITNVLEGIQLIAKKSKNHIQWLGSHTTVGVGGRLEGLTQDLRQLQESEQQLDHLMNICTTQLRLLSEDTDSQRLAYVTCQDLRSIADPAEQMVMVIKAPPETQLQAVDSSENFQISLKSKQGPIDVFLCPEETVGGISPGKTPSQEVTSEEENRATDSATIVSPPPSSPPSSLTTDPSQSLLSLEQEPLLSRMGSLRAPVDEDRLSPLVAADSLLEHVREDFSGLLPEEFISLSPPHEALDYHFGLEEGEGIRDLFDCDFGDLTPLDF
Aryl hydrocarbon receptor (Homo sapiens), sequence (P35869 whole entry, looked up): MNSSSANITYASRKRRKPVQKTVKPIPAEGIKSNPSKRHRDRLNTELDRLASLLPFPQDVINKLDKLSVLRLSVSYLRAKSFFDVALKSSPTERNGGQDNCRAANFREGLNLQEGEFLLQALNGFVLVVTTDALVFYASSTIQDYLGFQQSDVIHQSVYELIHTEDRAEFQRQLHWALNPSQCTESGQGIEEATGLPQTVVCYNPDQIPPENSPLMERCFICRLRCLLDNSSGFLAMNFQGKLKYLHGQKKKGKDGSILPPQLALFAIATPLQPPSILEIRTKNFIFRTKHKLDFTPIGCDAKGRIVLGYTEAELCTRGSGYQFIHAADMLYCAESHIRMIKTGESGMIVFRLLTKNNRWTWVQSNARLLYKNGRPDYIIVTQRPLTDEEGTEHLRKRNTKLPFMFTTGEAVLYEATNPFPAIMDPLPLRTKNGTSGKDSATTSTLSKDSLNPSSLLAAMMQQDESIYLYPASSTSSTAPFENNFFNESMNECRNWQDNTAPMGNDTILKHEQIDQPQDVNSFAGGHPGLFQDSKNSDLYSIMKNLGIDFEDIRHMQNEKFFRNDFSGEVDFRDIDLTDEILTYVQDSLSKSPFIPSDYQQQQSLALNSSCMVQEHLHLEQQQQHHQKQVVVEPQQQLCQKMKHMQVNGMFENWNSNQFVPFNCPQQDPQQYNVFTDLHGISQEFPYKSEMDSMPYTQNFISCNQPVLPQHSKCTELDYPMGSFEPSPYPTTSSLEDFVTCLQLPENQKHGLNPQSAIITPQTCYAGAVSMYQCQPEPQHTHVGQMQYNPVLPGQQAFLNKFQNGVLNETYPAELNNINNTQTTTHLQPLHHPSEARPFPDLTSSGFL
CCAAT/enhancer-binding protein beta (Homo sapiens), sequence (P17676 whole entry, looked up): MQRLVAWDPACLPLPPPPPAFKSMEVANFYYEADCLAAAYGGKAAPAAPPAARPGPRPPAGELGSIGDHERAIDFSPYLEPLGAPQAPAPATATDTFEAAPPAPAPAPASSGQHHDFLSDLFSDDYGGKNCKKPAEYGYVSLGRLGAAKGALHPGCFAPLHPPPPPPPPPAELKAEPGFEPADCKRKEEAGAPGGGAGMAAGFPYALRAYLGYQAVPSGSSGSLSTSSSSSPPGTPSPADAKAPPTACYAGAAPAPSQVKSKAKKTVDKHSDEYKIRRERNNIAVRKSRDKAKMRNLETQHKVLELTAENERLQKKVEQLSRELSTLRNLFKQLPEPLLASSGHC
Retinoic acid receptor alpha (Homo sapiens), sequence (P10276 whole entry, looked up): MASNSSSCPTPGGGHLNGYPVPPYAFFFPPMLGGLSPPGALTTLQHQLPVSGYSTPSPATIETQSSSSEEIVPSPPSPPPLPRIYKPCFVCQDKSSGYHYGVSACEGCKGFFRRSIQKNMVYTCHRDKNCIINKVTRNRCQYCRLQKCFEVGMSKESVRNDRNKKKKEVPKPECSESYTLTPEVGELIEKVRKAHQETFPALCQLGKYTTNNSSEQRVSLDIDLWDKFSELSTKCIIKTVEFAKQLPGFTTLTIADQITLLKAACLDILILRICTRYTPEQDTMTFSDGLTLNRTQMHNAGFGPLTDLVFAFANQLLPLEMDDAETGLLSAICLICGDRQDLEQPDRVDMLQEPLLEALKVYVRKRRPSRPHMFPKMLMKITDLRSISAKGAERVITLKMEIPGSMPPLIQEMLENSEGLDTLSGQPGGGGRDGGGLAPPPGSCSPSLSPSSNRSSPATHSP

CCc1cccc(CC)c1N(COC)C(=O)CCl
active: [2] 31.1 µM | [5] 70.7 µM | [10] 3.04 µM | [11] 3.69 µM | [15] 6.1 µM
not listed: [19] | [20]
inactive: all other assays above

C#CCC1=C(C)C(OC(=O)C2C(C=C(C)C)C2(C)C)CC1=O (centres undefined)
active: [10] 27.1 µM | [11] 21.7 µM | [13] 50 µM | [14] 78.6 µM | [15] 37.1 µM | [16] 74.9 µM | [20] 9.01 µM | [17] 9.92 µM
not listed: [9]
inactive: all other assays above

Cc1cc(C2CC2)nc(Nc2ccccc2)n1
active: [1] 51.8 µM | [3] 70.1 µM | [4] 56.9 µM | [10] 18 µM | [12] 13.1 µM | [15] 32.2 µM | [17] 12.3 µM
not listed: [9] | [14] | [20]
inactive: all other assays above

Cc1nn(-c2cc(NS(C)(=O)=O)c(Cl)cc2Cl)c(=O)n1C(F)F
not listed: [17] | [20]
inactive: all other assays above

CSc1nc(NC(C)C)nc(NC(C)C)n1
active: [17] 21.9 µM
not listed: [20]
inactive: all other assays above

COP(=O)(OC)C(O)C(Cl)(Cl)Cl (centres undefined)
active: [5] 100 µM | [19] 113 µM | [10] 32 µM | [11] 50 µM | [12] 22.1 µM | [15] 35.2 µM | [20] 30.1 µM
not listed: [7]
inactive: all other assays above

CCOP(=S)(OCC)OC(Cl)C(Cl)(Cl)Cl (centres undefined)
active: [4] 109 µM | [10] 25.3 µM | [11] 30.3 µM | [12] 71.1 µM
not listed: [9] | [20]
inactive: all other assays above

C[Si](Cn1cncn1)(c1ccc(F)cc1)c1ccc(F)cc1
active: [13] 48.7 µM | [15] 50 µM | [20] 39.1 µM
not listed: [9] | [17]
inactive: all other assays above

O=C(O)c1cc(Oc2ccc(C(F)(F)F)cc2Cl)ccc1[N+](=O)[O-]
not listed: [9] | [19] | [20]
inactive: all other assays above

CN1COCN(Cc2cnc(Cl)s2)C1=N[N+](=O)[O-]
inactive: all assays above

O=[N+]([O-])c1cc(C(F)(F)F)c(Cl)c([N+](=O)[O-])c1Nc1ncc(C(F)(F)F)cc1Cl
active: [1] 1.13 µM | [3] 0.767 µM | [4] 100 µM | [11] 7.85 µM | [13] 11.1 µM | [14] 19.1 µM | [15] 2.7 µM | [18] 9.39 µM
inactive: [2] | [5] | [6] | [8] | [10] | [11] | [12] | [13] | [14] | [15] | [16] | [17] | [18]
